Some test systems named below: NCI-H23 lung; NCI-H226 lung; NCI-H322M lung; HOP-62 NSCLC; NCI-H460 lung; HOP-92 NSCLC; NCI-H522 lung; A549/ATCC NSCLC; 786-0 renal; COLO 205 colon; DU-145 prostate; K-562 leukemia; MALME-3M melanoma; MDA-MB-231 breast; RXF 393 renal; SF-268 CNS; SF-295 CNS; SF-539 CNS; UACC-257 melanoma; M14 melanoma.
Assay in all cases: NCI-60 one-dose screen, 48 h (100 = growth as untreated, 0 = no growth, -100 = all killed)
Conditions in all cases: 10 µM unless noted

Growth data for eight compounds are collected here from PubChem BioAssay (NCI).

Compounds without any hit were thinned out: in the full panel of roughly 83,000, 20% have a hit.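 Testing used 96-well plates and a 48-hour single-concentration exposure. Example: -40 means 40% of the starting cells died.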 Values without a mark were called inactive. Calls of active or inactive are those of the source. Rule for the calls: active = growth percent below 10; inactive = the rest.

For the compound `CC1=C/C(=C(\c2cc(C)c(O)c(C(=O)O)c2)c2c(Cl)cccc2Cl)C=C(C(=O)O)C1=O`, the growth is 98.8% in the test with NCI-H23 lung; 96.7% in the test with NCI-H226 lung; 97.7% in the test with NCI-H322M lung; 97% with HOP-62 NSCLC; 104% in the test with NCI-H460 lung; 92.9% in the test on HOP-92 NSCLC. The growth with NCI-H522 lung was 97.8%; with A549/ATCC NSCLC, 100%; in the test on 786-0 renal, 102%; with COLO 205 colon, 110%; with DU-145 prostate it was 118%; in the test on K-562 leukemia, 114%. Further, the growth is 88.3% in the test with MALME-3M melanoma; 99.9% with MDA-MB-231 breast; 120% with RXF 393 renal; 104% in the test with SF-268 CNS; 100% in the test on SF-295 CNS; 100% in the test on SF-539 CNS. In addition, the growth in the test with UACC-257 melanoma is 106%; in the test on M14 melanoma it was 97.4%.

For `C#CCOc1ccc(C2=NN(CC3CC3)C3N=C(Cl)c4ncn(CC5CC5)c4N23)cc1OCC#C` (stereo not given), the growth was 85.7% in the test with NCI-H23 lung; 76.4% in the test on NCI-H226 lung; 76.1% in the test on NCI-H322M lung; 83.8% with HOP-62 NSCLC; 69.6% with NCI-H460 lung; 61.7% in the test with HOP-92 NSCLC. Further, the growth in the test on NCI-H522 lung was 60.6%; in the test on A549/ATCC NSCLC it was 71.4%; in the test on 786-0 renal it was 93.6%; with COLO 205 colon it was 78.9%; in the test on DU-145 prostate, 69%; in the test with K-562 leukemia, 48.6%. The growth in the test with MALME-3M melanoma is 83.5%; in the test with MDA-MB-231 breast, 87.5%; in the test with RXF 393 renal, 51.2%; in the test with SF-268 CNS, 96.8%; with SF-295 CNS, 88%; in the test with SF-539 CNS, 90%. The growth is 98.8% in the test on UACC-257 melanoma and 74.3% in the test on M14 melanoma.

Turning to `Nc1nc(SCc2cccc([N+](=O)[O-])c2)c2[nH]cnc2n1`, the growth in the test on NCI-H23 lung is 102%; with NCI-H226 lung, 90%; in the test with NCI-H322M lung, 91.2%; with HOP-62 NSCLC, 94.6%; with NCI-H460 lung it was 108%; with HOP-92 NSCLC, 100%. The growth was 81.1% in the test with NCI-H522 lung; 97.2% in the test on A549/ATCC NSCLC; 98.1% with 786-0 renal; 114% in the test on COLO 205 colon; 104% in the test with DU-145 prostate; 92% in the test on K-562 leukemia. In addition, the growth in the test on MALME-3M melanoma is 107%; in the test on MDA-MB-231 breast, 103%; in the test on RXF 393 renal, 73.6%; in the test with SF-268 CNS, 90.2%; with SF-295 CNS it was 93.6%; with SF-539 CNS, 103%. Moreover, the values for the growth with UACC-257 melanoma and in the test on M14 melanoma were 104% and 100%, respectively.

Take `COc1ccc(-c2c(C)nn3c(NCCN4CCOCC4)cc(C)nc23)cc1OC`: the growth was 102% with NCI-H23 lung; 94.2% in the test with NCI-H226 lung; 102% in the test with NCI-H322M lung; 95% in the test with HOP-62 NSCLC; 103% in the test on NCI-H460 lung; 108% in the test with HOP-92 NSCLC. The growth with NCI-H522 lung is 106%; in the test with A549/ATCC NSCLC it was 96.6%; in the test with 786-0 renal it was 94.7%; in the test on COLO 205 colon, 111%; with DU-145 prostate, 106%; in the test with K-562 leukemia it was 97.8%. The growth was 96.8% in the test with MALME-3M melanoma; 86% in the test on MDA-MB-231 breast; 83.6% in the test on RXF 393 renal; 101% with SF-268 CNS; 82% in the test on SF-295 CNS; 81.9% in the test with SF-539 CNS. The growth in the test on UACC-257 melanoma is 99.9%; in the test on M14 melanoma, 96.3%.

On to `N#Cc1c(Cl)nc(SCC2CO2)nc1-c1ccccc1` (stereo not given), for which the growth in the test with NCI-H23 lung is 101%; with NCI-H226 lung, 114%; with NCI-H322M lung, 105%; in the test on HOP-62 NSCLC it was 92.8%; in the test on NCI-H460 lung, 101%; with HOP-92 NSCLC, 89.8%. For the same compound, the growth was 101% with NCI-H522 lung; 124% in the test on A549/ATCC NSCLC; 99.5% with 786-0 renal; 131% with COLO 205 colon; 123% with DU-145 prostate; 128% with K-562 leukemia. For the same compound, the growth in the test on MALME-3M melanoma was 85.1%; with MDA-MB-231 breast, 118%; in the test on RXF 393 renal, 101%; with SF-268 CNS it was 116%; with SF-295 CNS it was 117%; in the test with SF-539 CNS, 105%. The growth in the test on UACC-257 melanoma is 39.9%; with M14 melanoma, 98.5%.

For `COc1ccc(-c2nc3ccccn3c2/C=C/C(=O)c2cc(OC)c(OC)c(OC)c2)cc1OC`, the growth was 16.3% in the test on NCI-H23 lung; 23.3% with NCI-H226 lung; 51.3% with NCI-H322M lung; 28.5% with HOP-62 NSCLC; 0.623% (active) in the test with NCI-H460 lung; -22.5% (active) in the test on HOP-92 NSCLC. Besides, the growth was -5.63% (active) in the test on NCI-H522 lung; 20.7% with A549/ATCC NSCLC; 24.7% with 786-0 renal; 17.9% in the test on COLO 205 colon; 12.7% in the test on DU-145 prostate; 14.6% with K-562 leukemia. Also, the growth in the test on MALME-3M melanoma was 45.9%; in the test on MDA-MB-231 breast it was 21.4%; in the test on RXF 393 renal, 27.8%; in the test on SF-268 CNS it was 26.2%; with SF-295 CNS it was 4.4% (active); in the test with SF-539 CNS, -25.1% (active). The growth was 52.8% with UACC-257 melanoma and 13.4% in the test with M14 melanoma.

Take `Cc1cc2c(C(C)C)c(O)c(O)c(C=NCc3ccoc3)c2c(O)c1-c1c(C)cc2c(C(C)C)c(O)c(O)c(C=NCc3ccco3)c2c1O`: the growth was 23.5% in the test on NCI-H23 lung; 72% in the test on NCI-H226 lung; 44.5% with NCI-H322M lung; 53.3% in the test with HOP-62 NSCLC; 25.5% with NCI-H460 lung; 21% in the test with HOP-92 NSCLC. The growth was 35.4% in the test with NCI-H522 lung; 26.3% with A549/ATCC NSCLC; 62.3% with 786-0 renal; 10.6% with COLO 205 colon; 49.1% with DU-145 prostate; 9.26% (active) with K-562 leukemia. For the same compound, the growth is 66.4% in the test with MALME-3M melanoma; 31.8% with MDA-MB-231 breast; 58.7% in the test with RXF 393 renal; 34.9% in the test on SF-268 CNS; 22% in the test with SF-295 CNS; 60.2% in the test with SF-539 CNS. The values for the growth in the test on UACC-257 melanoma and in the test on M14 melanoma were 80.9% and 65.4%, respectively.

As for `O=c1[nH]c2cc(Cl)c(Cl)cc2n2cc3ncccc3c12`, the growth was 90.6% in the test on NCI-H23 lung; 89.2% in the test with NCI-H226 lung; 97.9% in the test with NCI-H322M lung; 80.6% with HOP-62 NSCLC; 62.8% in the test with NCI-H460 lung; 87.3% in the test on HOP-92 NSCLC. In addition, the growth was 43.8% in the test with NCI-H522 lung; 91.2% in the test with A549/ATCC NSCLC; 92.2% with 786-0 renal; 90.4% in the test on COLO 205 colon; 100% in the test with DU-145 prostate; 65.5% in the test on K-562 leukemia. Further, the growth with MALME-3M melanoma is 128%; in the test with MDA-MB-231 breast, 89.4%; with RXF 393 renal, 112%; with SF-268 CNS, 95.1%; in the test on SF-295 CNS, 58.5%; in the test on SF-539 CNS, 112%. For the same compound, the growth in the test on UACC-257 melanoma was 97.8%; with M14 melanoma, 101%.
